Several values for one entry are separate records, joined by “and”; a condition that tells them apart may be missing. Equal values may be shown once. Inconclusive results are not listed. Where a call stands in place of a potency, no number is given. More than one record can exist for a structure, and the calls need not agree. Activity calls are given as the source filed them. Unless noted, calls follow the shape of the dose curve; as a rule, active = well fitted curve in the direction sought with a large enough effect in the repeat runs; inconclusive = weak or mixed curves; inactive = no such curve, though single readings can be large; an effect the other way counts as inactive or inconclusive.
Key:
[1] = molecular target: Aryl hydrocarbon receptor (Homo sapiens) (UniProt P35869); assay: qHTS assay to identify small molecule that activate the aryl hydrocarbon receptor (AhR) signaling pathway (AID 743085); also: nearly all actives have a fitted effect of over 15% in size; also: potency is read from the fitted curve at half-maximal effect;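 as to activation: HG2L7.5c1 human HepG2 liver cells with stably integrated DRE-driven firefly reporter; series mostly up to about 70 µM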
Method in brief: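 HepG2 cells (HG2L7.5c1) stably carrying a firefly luciferase reporter driven by 20 dioxin responsive elements were exposed to compound for 24 h at 37C after a 5 h settling period; luminescence rise (ONE-Glo) indicated activation.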

[2] = qHTS assay to identify small molecule that activate the aryl hydrocarbon receptor (AhR) signaling pathway - cell viability counter screen (AID 743086); also: nearly all actives have a fitted effect of over 45% in size; also: potency is read from the fitted curve at half-maximal effect
Method in brief: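 HepG2-AhR-luc (HG2L7.5c1) cells, 4000/well, were preincubated 5 h at 37C, exposed to compound in qHTS format for 24 hr at 37C, then given CellTiter-Fluor for 30 min; viability was read as fluorescence in the reporter wells.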

[3] = molecular target: Peroxisome proliferator-activated receptor gamma (Homo sapiens) (UniProt P37231); assay: qHTS assay to identify small molecule agonists of the peroxisome proliferator-activated receptor gamma (PPARg) signaling pathway (AID 743094; active = well fitted activation curve with a large enough effect in the signal ratio in the repeat runs, not every such curve was filed as active; the % refers to the signal ratio)
Method in brief: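 Beta-lactamase FRET fluorescence was the read-out after a 1 h room-temperature substrate step, following 17 h compound treatment at 37C of HEK293H cells expressing a UAS-driven bla reporter responsive to PPARg.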

[4] = qHTS assay to identify small molecule antagonists of the peroxisome proliferator-activated receptor gamma (PPARg) signaling pathway - cell viability counter screen (AID 743194); conditions: Potency: co-treated with 50 nM rosiglitazone unless noted; also: nearly all actives have a fitted effect of over 55% in size; also: potency is read from the fitted curve at half-maximal effect
Method in brief: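 PPARg-UAS-bla HEK293H cells were plated, rested 5 h at 37 C, then treated with compounds plus rosiglitazone (50 nM final) for 17 h at 37 C; viability was then read by CellTiter-Glo luminescence after 30 min at room temperature.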

[5] = qHTS assay for small molecule agonists of the antioxidant response element (ARE) signaling pathway - cell viability counter screen (AID 743203; calls by dose curve; also: nearly all actives have a fitted effect of over 55% in size; also: potency is read from the fitted curve at half-maximal effect)
Method in brief: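 HepG2 cells carrying ARE-driven beta-lactamase; 2,000 cells/well; 5 hrs plating; compound pinned from DMSO; 16 hrs 37C/5% CO2; CellTiter-Glo added; 30 min RT; luminescence.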

[6] = qHTS assay for small molecule activators of the heat shock response signaling pathway - cell viability counter screen (AID 743209); also: nearly all actives have a fitted effect of over 50% in size; also: potency is read from the fitted curve at half-maximal effect
Method in brief: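 Luminescence from CellTiter-Glo, added after the beta-lactamase FRET read, gave the viability signal. Cells were HSE-bla HeLa treated with DMSO-dissolved compounds for 5 h at 37 C following overnight plating.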

[7] = qHTS assay for small molecule activators of the heat shock response signaling pathway (AID 743210; active = well fitted activation curve with a large enough effect in the signal ratio in the repeat runs, with a control signal flat, not every such curve was filed as active; the % refers to the signal ratio;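 also: HeLa cells with beta-lactamase reporter driven by heat shock elements; series mostly up to about 63 µM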)
Method in brief: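 Reporter gene assay: HeLa cells stably bearing an HSE-bla construct, compound treatment 5 h at 37 C, LiveBLAzer substrate 2.5 h at RT, fluorescence intensity.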

[8] = molecular target: Peroxisome proliferator-activated receptor gamma (Homo sapiens) (UniProt P37231); assay: qHTS assay to identify small molecule antagonists of the peroxisome proliferator-activated receptor gamma (PPARg) signaling pathway (AID 743191; calls by dose curve; also: series mostly up to about 63 µM; nearly all actives have a fitted effect of over 30% in size)
Method in brief: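 GeneBLAzer PPARg UAS-bla HEK293H cells carrying a UAS-driven beta-lactamase reporter were plated at 3000 cells/well, preincubated 5 h at 37C, then given compound for 17 h at 37C; LiveBLAzer B/G FRET substrate was read after 1 h at room temperature.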

[9] = qHTS assay for small molecule agonists of the antioxidant response element (ARE) signaling pathway (AID 743202; active = well fitted activation curve with a large enough effect in the signal ratio in the repeat runs, not every such curve was filed as active; the % refers to the signal ratio; also: potency is read from the fitted curve at half-maximal effect)
Method in brief: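 Compounds delivered in DMSO to ARE-bla HepG2 cells (2,000 cells/well, pre-incubated 5 h) and left 16 h at 37 C. LiveBLAzer B/G FRET substrate then added for 2 h at RT before fluorescence reading.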

[10] = qHTS assay to identify small molecule agonists of the peroxisome proliferator-activated receptor delta (PPARd) signaling pathway - cell viability counter screen (AID 743211); also: nearly all actives have a fitted effect of over 55% in size; also: potency is read from the fitted curve at half-maximal effect
Method in brief: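 PPARd-bla HEK293H cells (UAS-beta-lactamase reporter) were treated with compounds for 17 h at 37 C. Viability was then read in the same wells by CellTiter-Glo luminescence after 30 min at room temperature.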

Sequence of Aryl hydrocarbon receptor (Homo sapiens) (P35869 whole entry, looked up): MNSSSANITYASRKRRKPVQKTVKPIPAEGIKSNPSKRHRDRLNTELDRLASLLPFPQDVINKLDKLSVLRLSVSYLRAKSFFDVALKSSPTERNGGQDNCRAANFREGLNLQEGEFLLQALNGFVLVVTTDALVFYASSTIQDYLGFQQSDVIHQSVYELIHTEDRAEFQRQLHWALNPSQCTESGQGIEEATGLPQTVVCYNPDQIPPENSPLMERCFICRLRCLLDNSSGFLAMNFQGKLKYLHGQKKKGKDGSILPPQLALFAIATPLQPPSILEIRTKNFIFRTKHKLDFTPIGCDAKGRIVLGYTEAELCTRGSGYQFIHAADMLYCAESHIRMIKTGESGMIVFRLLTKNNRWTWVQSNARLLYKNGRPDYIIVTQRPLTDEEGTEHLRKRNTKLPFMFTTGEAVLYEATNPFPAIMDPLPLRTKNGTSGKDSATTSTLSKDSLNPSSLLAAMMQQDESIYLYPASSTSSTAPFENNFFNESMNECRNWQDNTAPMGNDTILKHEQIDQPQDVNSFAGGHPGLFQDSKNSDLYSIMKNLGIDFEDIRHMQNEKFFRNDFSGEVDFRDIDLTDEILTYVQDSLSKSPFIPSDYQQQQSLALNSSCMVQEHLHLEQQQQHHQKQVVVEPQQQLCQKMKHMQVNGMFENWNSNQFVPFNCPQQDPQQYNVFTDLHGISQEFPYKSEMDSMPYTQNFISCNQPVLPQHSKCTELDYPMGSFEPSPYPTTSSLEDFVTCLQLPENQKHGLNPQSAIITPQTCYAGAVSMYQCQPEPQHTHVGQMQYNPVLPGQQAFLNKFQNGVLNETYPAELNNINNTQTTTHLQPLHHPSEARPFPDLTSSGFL
Sequence of Peroxisome proliferator-activated receptor gamma (Homo sapiens) (P37231 whole entry, looked up): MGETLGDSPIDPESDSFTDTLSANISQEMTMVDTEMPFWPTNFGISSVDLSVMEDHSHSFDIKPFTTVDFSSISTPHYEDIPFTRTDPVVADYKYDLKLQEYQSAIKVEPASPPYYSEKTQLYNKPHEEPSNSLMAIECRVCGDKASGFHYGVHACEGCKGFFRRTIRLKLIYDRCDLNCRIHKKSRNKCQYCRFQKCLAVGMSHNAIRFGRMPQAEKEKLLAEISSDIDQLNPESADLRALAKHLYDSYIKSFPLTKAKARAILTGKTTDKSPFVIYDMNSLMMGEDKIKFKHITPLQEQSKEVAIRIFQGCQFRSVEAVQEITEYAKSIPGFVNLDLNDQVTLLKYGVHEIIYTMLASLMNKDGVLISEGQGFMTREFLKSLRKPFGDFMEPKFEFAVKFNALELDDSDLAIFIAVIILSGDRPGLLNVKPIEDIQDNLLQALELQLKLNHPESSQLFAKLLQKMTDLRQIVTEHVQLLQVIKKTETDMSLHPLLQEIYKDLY

| SMILES | Potency [1] | Potency [2] | outcome [3] | Potency [4] | Potency [5] | Potency [6] | outcome [7] | Potency [8] | Potency [9] | Potency [10] |
| --- | --- | --- | --- | --- | --- | --- | --- | --- | --- | --- |
| C[C@]12CCC(=O)C=C1CC[C@@H]1[C@@H]2CC[C@]2(C)C(=O)CC[C@@H]12 | inactive | inactive | inactive | inactive | inactive | inactive | inactive | – | – | – |
| CCC(=O)C(CC(C)N(C)C)(c1ccccc1)c1ccccc1 (stereo unspecified) | inactive | inactive | inactive | inactive | inactive | inactive | inactive | inactive | – | – |
| CCCCn1cc[n+](C)c1 | inactive | inactive | – | inactive | inactive | inactive | – | – | inactive | – |
| O=C(O)c1nc(Cl)ccc1Cl | 22.4 µM (active) and inactive | inactive | – | inactive | inactive | inactive | inactive | – | inactive | – |
| CCCCCCn1cc[n+](C)c1 | inactive | inactive | – | inactive | inactive | inactive | – | – | – | – |
| CCC[N+]1(C)CCCCC1 | inactive | inactive | – | inactive | inactive | inactive | inactive | – | inactive | – |
| CCCC[N+]1(C)CCCC1 | – | inactive | – | inactive | inactive | inactive | inactive | – | inactive | inactive |
| CCCCCCCCn1cc[n+](C)c1 | inactive | inactive | – | inactive | inactive | inactive | inactive | – | 4.32 µM (active) and 5.49 µM (active) | – |
| CCCCCCCCCCCCOS(=O)(=O)O | – | inactive | – | inactive | inactive | inactive | – | – | inactive | – |
| O=C(O)CCl | – | inactive | inactive | inactive | inactive | inactive | inactive | inactive | inactive | inactive |
| CCCC[n+]1ccccc1 | inactive | inactive | – | inactive | inactive | inactive | – | – | inactive | inactive |
| CC(=O)O | inactive | inactive | – | inactive | inactive | inactive | – | – | inactive | inactive |
| N#CS | inactive | inactive | – | inactive | inactive | inactive | inactive | – | inactive | inactive |
| O=C(O)COc1ccc(Cl)cc1Cl | – | inactive | – | inactive | inactive | inactive | – | – | inactive | – |
| C=CCOC(Cn1ccnc1)c1ccc(Cl)cc1Cl (stereo unspecified) | – | inactive | inactive | inactive | inactive | inactive | – | inactive | – | – |
| O=[N+]([O-])O | inactive | inactive | – | inactive | inactive | inactive | – | – | inactive | – |
| CCCn1cc[n+](C)c1 | – | inactive | inactive | inactive | inactive | inactive | inactive | inactive | inactive | – |
| CCC[N+]1(C)CCCC1 | – | inactive | – | inactive | inactive | inactive | inactive | – | inactive | – |

| SMILES | Potency [1] | Potency [2] | outcome [3] | Potency [4] | Potency [5] | Potency [6] | outcome [7] | Potency [8] | Potency [9] | Potency [10] |
| --- | --- | --- | --- | --- | --- | --- | --- | --- | --- | --- |
| CCCCCC[n+]1ccccc1 | inactive | inactive | – | inactive | inactive | inactive | inactive | – | 43.2 µM (active) and inactive and 17.2 µM (active) | – |
| CCCCCCCCCCCCn1cc[n+](C)c1 | – | – | – | – | – | – | inactive | – | inactive | – |
| O=C(O)c1ccccc1O | – | inactive | – | inactive | inactive | inactive | – | – | inactive | – |
| CC(=O)[O][Hg][c]1ccccc1 | inactive | 9.44 µM (active) and 4.29 µM (active) and 4.86 µM (active) | – | 686 nM (active) and 309 nM (active) and 1.88 µM (active) | 762 nM (active) and 433 nM (active) and 1.19 µM (active) | 1.22 µM (active) and 1.1 µM (active) and 2.11 µM (active) | – | – | – | 611 nM (active) and 977 nM (active) and 2.98 µM (active) |
| CCCCCCCCCCCCCC[P+](CCCCCC)(CCCCCC)CCCCCC | inactive | 61.4 µM (active) and 54.9 µM (active) and inactive | – | 24.7 µM (active) and 7.82 µM (active) and 2.45 µM (active) | 24.4 µM (active) and 15.5 µM (active) and inactive | 6.19 µM (active) and 7.82 µM (active) | inactive | – | inactive | 7.8 µM (active) and 2.47 µM (active) and 61.6 nM (active) |
| CC[N+]1(C)CCCC1 | inactive | inactive | – | inactive | inactive | inactive | inactive | – | inactive | inactive |
| CCCC[n+]1cccc(C)c1 | inactive | inactive | – | inactive | inactive | inactive | inactive | – | 60.9 µM (active) and inactive | – |
| O=S(=O)(O)O | inactive | inactive | – | inactive | inactive | inactive | – | – | inactive | – |
| CC[N+](CC)(CC)CC | inactive | inactive | – | inactive | inactive | inactive | inactive | – | inactive | – |
| CCCC[n+]1ccccc1C | – | inactive | – | inactive | inactive | inactive | inactive | – | – | – |
| Nc1ccccc1 | – | inactive | inactive | inactive | inactive | inactive | inactive | inactive | inactive | inactive |
| CCCC[n+]1ccc(C)cc1 | – | inactive | – | inactive and 48.7 µM [setting not given] (active) | inactive | 54.7 µM (active) and inactive | inactive | – | 3.91 µM (active) and 4.33 µM (active) and inactive | inactive and 48.7 µM (active) |
| O=C(O)C(Cl)(Cl)Cl | – | inactive | inactive | inactive | inactive | inactive | inactive | inactive | inactive | inactive |
| CCCCCCCCCCCC(=O)O | – | inactive | – | inactive | inactive | inactive | – | – | inactive | – |
| Oc1cccc2cccnc12 | – | inactive and 18.8 µM (active) and 2.05 µM (active) | – | inactive | inactive and 4.33 µM (active) | 876 nM (active) and inactive and 710 nM (active) | inactive | – | 6.14 µM (active) and 25.9 µM (active) and inactive | – |
| Cc1cc(-c2ccc(N)c(C)c2)ccc1N | – | inactive | inactive | inactive | inactive | inactive | inactive | inactive | 8.73 µM (active) | inactive |
| CC[n+]1ccccc1 | – | inactive | inactive | inactive | inactive | inactive | – | inactive | inactive and 2.71 µM (active) | – |
| CCCCn1cc[n+](C)c1C | inactive | inactive | – | inactive | inactive | inactive | inactive | – | 60.8 µM (active) and 54.7 µM (active) and 61.6 µM (active) | – |

— PubChem BioAssay (Tox21)
